Among the test systems are AURKA; AURKB; AURKC; AXL; BLK; BMPR1A; BMPR1B; BMPR2.
What all share (details): concentration: 1 μM, replicates: in singlicate; n = 1
Another experiment concerns T1, ASK2.
T1 construct: gene MAP3K6

The subject of the next experiment is T2, BIKE.
T2 construct: gene BMP2K
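Note: KINOMEscan kinase panel screen.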

With `CN(c1ccc(F)c(NC(=O)c2cccc(OC(C)(C)C#N)c2Cl)c1)c1ccc2nc(NC(=O)C3CC3)sc2n1`, the “%Inh” value in the experiment with ASK2 was 6%; in the experiment on AURKA it was 22%; in the experiment with AURKB it was 4%; in the experiment on AURKC, 0%; in the experiment on AXL, 6%; in the experiment with BIKE, 0%. The “%Inh” value worked out at 96.3% in the experiment with BLK, 0% with BMPR1A, 0% with BMPR1B and 0% in the experiment on BMPR2.
In the case of `O=C(O)C(F)(F)F.O=c1[nH]ccc2nc(N[C@@H]3CCNC3)nc(Nc3cc(Cl)cc(Cl)c3)c12` [GSK2188764], the “%Inh” value was found to be 4% in the experiment with ASK2; 97.3% in the experiment with AURKA; 75% in the experiment on AURKB; 69% with AURKC; 92.1% in the experiment with AXL; 97.6% in the experiment with BIKE. Also, the “%Inh” value was 0% in the experiment on BLK, 0% with BMPR1A, 0% in the experiment with BMPR1B and 70% with BMPR2.
As for `Cc1ccc(NC(=O)c2cccc(N3CCCCC3)c2)cc1-c1ccc(C(=O)NCC2CC2)cc1` [GSK1917008], the “%Inh” value is reported as 11% in the experiment with ASK2; 0% in the experiment with AURKA; 0% in the experiment with AURKB; 7% in the experiment with AURKC; 5% with AXL; 13% in the experiment on BIKE. Moreover, the “%Inh” value was found to be 72% in the experiment with BLK, 0% in the experiment on BMPR1A, 2% with BMPR1B and 0% with BMPR2.
Turning to `Cc1cc(-c2c(-c3ccc(F)cc3)ncn2CCCN2CCOCC2)nc(N)n1` [SB-222517], the “%Inh” value in the experiment on ASK2 is 14%; with AURKA, 28%; in the experiment with AURKB, 39%; in the experiment on AURKC, 3%; with AXL it was 0%; with BIKE, 0%. In addition, the “%Inh” value in the experiment on BLK worked out at 8%; in the experiment on BMPR1A, 20%; in the experiment on BMPR1B, 0%; in the experiment with BMPR2, 35%.
For the molecule `c1ccc(Oc2ccc(Nc3ccnc4cc(-c5ccc(CN6CCCCC6)o5)ccc34)cc2)nc1` [GW567143], the “%Inh” value in the experiment on ASK2 was determined as 24%; in the experiment with AURKA it was 10%; in the experiment with AURKB, 80%; in the experiment on AURKC, 44%; in the experiment on AXL, 8%; in the experiment on BIKE it was 8%. Further, the “%Inh” value with BLK is listed as 95.5%; in the experiment with BMPR1A, 0%; with BMPR1B it was 0%; in the experiment on BMPR2 it was 0%.
In the case of `COc1cccc2c(-c3ccncc3)c(-c3ccc(F)cc3)nn12` [GW468513], the “%Inh” value worked out at 0% in the experiment with ASK2; 0% in the experiment on AURKA; 0% in the experiment with AURKB; 17% in the experiment on AURKC; 13% in the experiment on AXL; 26% in the experiment with BIKE. Also, the “%Inh” value is on record as 49% with BLK, 0% with BMPR1A, 0% with BMPR1B and 7% in the experiment with BMPR2.
For `Cc1ccc(Nc2ccnc(Nc3ccc(C)c(F)c3)n2)cc1O.Cl` [GW582868], the “%Inh” value is given as 0% with ASK2; 0% with AURKA; 0% in the experiment on AURKB; 19% in the experiment on AURKC; 32% with AXL; 29% with BIKE. Besides, the “%Inh” value with BLK was 51%; in the experiment on BMPR1A, 7%; with BMPR1B, 30%; with BMPR2, 7%.
For the molecule `COc1cccc(CC(=O)N2CCc3cc(-c4cn(C)c5ncnc(N)c45)ccc32)c1` [GSK2608899], the “%Inh” value is reported as 12% in the experiment with ASK2; 52% in the experiment on AURKA; 87% with AURKB; 48% in the experiment on AURKC; 96.2% in the experiment with AXL; 21% with BIKE. In addition, the “%Inh” value in the experiment with BLK came out at 36%; in the experiment with BMPR1A, 6%; in the experiment with BMPR1B, 6%; with BMPR2, 0%.
On to `Cc1ccccc1CC(=O)N1CCc2cc(-c3cn(C)c4ncnc(N)c34)ccc21` [GSK2603346], for which the “%Inh” value with ASK2 is 6%; in the experiment on AURKA it was 27%; in the experiment with AURKB it was 92%; in the experiment with AURKC it was 100%; with AXL, 98.7%; in the experiment on BIKE, 82%. Moreover, the “%Inh” value in the experiment on BLK is given as 49%; in the experiment with BMPR1A, 0%; in the experiment on BMPR1B, 0%; in the experiment with BMPR2, 0%.

The values above are taken from publication PMC5540273 (PLoS ONE, 2017).
